# Measured values from PubChem BioAssay.
# Target: Calmodulin-1 (Homo sapiens) (UniProt P0DP23)
# Assay: calcium-bound CALM1 binders on microarrays, profiling panel, artefact control for SMM control-protein annotation, biochemical, small-molecule microarray, Cy5-labelled CALM1, plus calcium (AID 1112);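 further: score merges spot fluorescence with signal to noise from triplicate slides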
# Settings: Cy5-CALM1 binding fluorescence, higher = more signal
row,Structure (SMILES),composite z-score
1,COC(=O)[C@H](C)NC(=O)CCC1CC(OC(=O)NCCc2ccc(F)cc2)CC2(CCCC(COC(=O)NCCc3ccc(Cl)cc3)O2)O1 (stereo partly specified),0.232
2,C=COC[C@H]1CN2[C@@H](CC[C@@H](C)[C@@H]2c2ccc(Br)cc2)C(=O)O1,-0.092
3,CN1C(=O)C2C=CC(C(O)c3ccc(Br)cc3)N(N(c3ccccc3)c3ccccc3)C2C1=O (stereo unspecified),0.428
4,COC(=O)[C@H](C)NC(=O)[C@@H](C)CO,-0.369
5,O=C1[C@H]2[C@H]3[C@H](O)[C@H](O)CC(=NOCc4ccccc4)[C@@H]3CC[C@H]2C(=O)N1Cc1ccccc1,-0.374
6,CC(C)[C@@H](OCc1ccccc1)[C@H](C)C=NOC[C@@H](C)[C@H](OCc1ccccc1)C(C)C,-0.546
7,CCOC(=O)[C@H](Cc1ccccc1)NC(=O)CCC1CC(OC(=O)NCc2ccc3c(c2)OCO3)CC2(CCCC(COC(=O)NCC3CCCCC3)O2)O1 (stereo partly specified),-0.135
8,COC(=O)[C@@H]1CC[C@H](C)[C@@H](c2ccc(C)cc2)N1C(=O)c1ccc(C=NOC[C@@H](O)COCc2ccco2)cc1,-1.22
9,Cc1cc2c(nc1C)CCCN2CC(O)CN1CCN(C)CC1 (stereo unspecified),-0.482
10,C=C(CCCC)C(=O)CC[C@@H](OC(C)=O)c1cccc(OCCO)c1,-1.28
11,CCOC(=O)[C@H](Cc1ccccc1)NC(=O)CCC1CC(OC(=O)NCc2ccc3c(c2)OCO3)CC2(CCCC(COC(=O)NCC(c3ccccc3)c3ccccc3)O2)O1 (stereo partly specified),-0.0205
12,C#CCCCON=C1C[C@@H](O)[C@@H](O)[C@@H]2[C@@H]3C(=O)N(c4cccc(Oc5ccccc5)c4)C(=O)[C@@H]3CC[C@@H]12,-0.285
13,CC(C)CON=C1C[C@@H](O)[C@@H](O)[C@@H]2[C@@H]3C(=O)N(C[C@@H]4CCCO4)C(=O)[C@@H]3CC[C@H]12,0.0249
14,CCN1C(=O)[C@H]2[C@H]3[C@H](O)[C@H](O)CC(=NO[C@@H]4O[C@H](CO)[C@@H](O)[C@H](O)[C@H]4O)[C@@H]3CC[C@H]2C1=O,-0.813
15,COc1ccc(-c2ccc3c(n2)CCCN3CC(O)CN2CCCc3nc(C)c(C)cc32)cc1 (stereo unspecified),-0.636
16,CO[C@H]1O[C@H](CO)[C@@H](OC(=O)Nc2ccc3c(c2)OCO3)[C@H](OC(=O)Nc2ccccc2-c2ccccc2)[C@@H]1OC(=O)Nc1ccccc1-c1ccccc1,0.116
17,COC(=O)CC1OC1[C@H](C)[C@@H](OC)C(C)C (stereo partly specified),-1.26
18,CO[C@@H]1COC(=O)CC=C[C@@H](C)[C@@H]2C=C[C@H](O)[C@@H](COC(=O)[C@H](C)NC(=O)CC=C[C@H]1C)O2,-1.99

row,Structure (SMILES),composite z-score
1,N#Cc1ccc(NN2C(C(O)c3cc(C(F)(F)F)cc(C(F)(F)F)c3)C=CC3C(=O)N(c4ccccc4)C(=O)C32)cc1 (stereo unspecified),0.892
2,CCOC(=O)NN=C1C[C@@H](O)[C@@H](O)[C@@H]2[C@@H]3C(=O)N(C[C@@H]4CCCO4)C(=O)[C@@H]3CC[C@@H]12,-0.32
3,COCCOC(=O)N1C(=O)[C@@]2(c3cc(C#CC4(O)CCCCCC4)ccc31)[C@H](C(=O)N1CCN(c3ncccn3)CC1)[C@H]1C(=O)O[C@H](c3ccccc3)[C@H](c3ccccc3)N1[C@@H]2c1ccc(OCCO)cc1,0.0751
4,C=CC[C@]1(C(=O)NCc2ccccc2)N=C(c2ccc(OCCCO)cc2)O[C@H]1c1ccccc1,-0.483
5,COc1ccc(O[C@H]2C=C[C@@H](c3ccccc3)O[C@@H]2COC(=O)CCC(C)=NOC(C)CN2CCCCc3nc(C)c(C)cc32)cc1 (stereo partly specified),-0.203
6,CO[C@@H]1COC(=O)CC=C[C@@H](C)[C@@H]2C=C[C@@H](O)[C@@H](COC(=O)CC=C[C@H]1C)O2,-2.11
7,CCOC(=O)[C@H](Cc1ccccc1)NC(=O)CCC1CC(OC(=O)NCCc2ccc(F)cc2)CC2(CCCC(COC(=O)NCC(c3ccccc3)c3ccccc3)O2)O1 (stereo partly specified),-0.658
8,C[C@H]1CC[C@@H](C(=O)O)N[C@@H]1c1ccc(C#CCN(C)C)cc1,-0.51
9,O=C1NC(=O)C2C1C=CC(C(O)Cc1ccccc1)N2Nc1ccccn1 (stereo unspecified),-0.541
10,CCOC(=O)CCN1C(=O)[C@H]2[C@H]3[C@H](O)[C@H](O)CC(=NOC[C@@H](O)COCc4ccco4)[C@@H]3CC[C@H]2C1=O,0.369
11,CC(C)(C)N1C(=O)[C@H]2[C@H]3[C@H](O)[C@H](O)CC(=NOCc4ccccc4)[C@@H]3CC[C@H]2C1=O,-0.717
12,COC(=O)[C@@]1(Cc2ccccc2)[C@H]2c3cc(C(=O)N4CCCC4)n(Cc4ccccn4)c3C[C@H]2CN1C(=O)c1ccccc1,0.053
13,C[C@@H](c1ccccc1)N1C(=O)[C@H]2[C@H]3[C@H](O)[C@H](O)CC(=NOC[C@@H](O)COCc4ccco4)[C@@H]3CC[C@H]2C1=O,-0.307
14,COc1ccc(O[C@H]2C=C[C@@H](c3ccccc3)O[C@@H]2COC(=O)CCC(C)=NOCC[C@@H]2C=C[C@H](OC(C)=O)[C@@H](COC(C)=O)O2)cc1,-1.27
15,O=C1[C@H]2[C@H]3[C@H](O)[C@H](O)CC(=NOC[C@@H](O)COCc4ccco4)[C@H]3CC[C@H]2C(=O)N1c1cccc(Oc2ccccc2)c1,-0.344
16,COC(=O)CC=C[C@@H](C)[C@@H](C=NO[C@@H](C)c1cc(-c2c(C)cc(C)cc2C)no1)OC,-1.48
17,COc1ccc(COC(=O)NN=C2C[C@@H](O)[C@@H](O)[C@@H]3[C@@H]4C(=O)N(Cc5ccc6c(c5)OCO6)C(=O)[C@@H]4CC[C@@H]23)cc1,-0.252
18,C[C@@H]1CCC2C(=O)N(Cc3ccccc3)C[C@@H](O)CN2[C@H]1c1ccc(Br)cc1 (stereo partly specified),-0.28
